Test results published in PubChem BioAssay AID504339 (National Center for Advancing Translational Sciences (NCATS), 2011).
Among all 390,000 compounds or so, about 17,000 (4.4%) were called active. Another 8% or so got no clear call; they are omitted. What follows is part of a selection rich in actives, with near analogues and random picks from the rest. Entries that show only a call come without a potency. Values without a mark were called inactive. The call rests on the fitted dose curve; in most records, active means well fitted inhibition curve with a large enough effect; inconclusive means small, poorly fitted or top-dose-only effect; inactive means no such curve, though single readings can be large or run the other way.

target: Lysine-specific demethylase 4A (Homo sapiens) (UniProt O75164); assay: qHTS Assay for Inhibitors of JMJD2A-Tudor Domain; conditions: AlphaScreen JMJD2A-Tudor / H3K4me3 peptide binding; series mostly up to 114 µM; further: nearly all actives have a fitted effect of over 50% in size
Sequence (O75164 whole entry, looked up, the tested form may be a part): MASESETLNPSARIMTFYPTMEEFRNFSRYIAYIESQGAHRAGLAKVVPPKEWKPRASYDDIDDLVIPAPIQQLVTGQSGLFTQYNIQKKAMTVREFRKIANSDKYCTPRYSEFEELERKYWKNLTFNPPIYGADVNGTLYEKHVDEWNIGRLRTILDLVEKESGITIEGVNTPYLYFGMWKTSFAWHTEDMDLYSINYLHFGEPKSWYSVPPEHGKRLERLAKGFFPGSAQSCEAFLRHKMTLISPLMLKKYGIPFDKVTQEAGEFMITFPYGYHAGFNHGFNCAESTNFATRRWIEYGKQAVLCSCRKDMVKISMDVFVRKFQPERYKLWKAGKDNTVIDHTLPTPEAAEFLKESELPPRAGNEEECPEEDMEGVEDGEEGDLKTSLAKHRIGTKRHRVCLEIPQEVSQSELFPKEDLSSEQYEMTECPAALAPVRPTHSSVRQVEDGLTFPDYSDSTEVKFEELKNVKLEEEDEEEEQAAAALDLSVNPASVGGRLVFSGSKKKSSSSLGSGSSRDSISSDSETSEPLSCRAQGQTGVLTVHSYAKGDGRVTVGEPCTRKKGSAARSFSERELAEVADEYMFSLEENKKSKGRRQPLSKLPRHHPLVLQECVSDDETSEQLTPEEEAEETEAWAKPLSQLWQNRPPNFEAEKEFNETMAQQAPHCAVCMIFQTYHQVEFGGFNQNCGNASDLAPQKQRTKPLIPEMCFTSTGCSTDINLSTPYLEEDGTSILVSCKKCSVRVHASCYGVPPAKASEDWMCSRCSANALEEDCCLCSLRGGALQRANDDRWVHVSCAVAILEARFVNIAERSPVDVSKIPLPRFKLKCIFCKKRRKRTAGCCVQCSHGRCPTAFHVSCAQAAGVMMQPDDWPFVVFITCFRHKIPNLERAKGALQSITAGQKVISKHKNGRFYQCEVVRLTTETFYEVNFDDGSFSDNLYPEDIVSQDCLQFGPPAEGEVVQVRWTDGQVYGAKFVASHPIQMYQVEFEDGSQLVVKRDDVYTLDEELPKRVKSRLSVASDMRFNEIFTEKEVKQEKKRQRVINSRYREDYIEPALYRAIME
Description: JMJD2A is a jumonji-domain-containing lysine demethylase that uses Fe(II) together with 2-OG to effect oxidative demethylation of histones. Methylation is one of many […] modification that affect epigenetic transcription. […] It is proposed that the functions of JmjD2A binding to the histones, is to maintain marks after they are installed and to spread the modifications by […], establishing a self-propagating cycle for rapid methylation over a large area of chromatin. […] Thus, small molecule targeting of the JMJD2A-tudor domain interaction with its target methylhistone mark is expected to enable sophisticated experiments probing the fine regulatory pathways leading to selective demethylation of a given methyllysine locus based on the methylation state of adjacent histone marks. A quantitative high throughput AlphaScreen has been developed to identify small molecule inhibitors based on a protocol published by NCGC and SGC [4].
Although AlphaScreen has significant advantages with its utility in a variety of epigenetic target assays, the primary screening data provided in this deposition should be used with caution due to the prevalence of screening artifacts. The top compound concentration tested was high (>100uM) in this assay, which increases number of actives and potential artifacts. An AlphaScreen counterscreen is highly recommended to be run against any putative actives to eliminate non-specific artifacts. Alternatively, one can use other AlphaScreen assays in PubChem to filter out promiscuous hits.
[1] Lee, J. et al. Distinct binding modes specify the recognition of methylated histone H3K4 and H4K20 by JMJD2A-tudor. Nat Struct Mol Biol. 15(1); 109-11. 2008. PMID: 18084306
[2] Yasgar, et al. Compound Management for Quantitative High-Throughput Screening. JALA. 2008 Apr;13(2):79-89. PMID: 18496600
[3] Inglese, et al. Quantitative high-throughput screening: a titration-based approach that efficiently identifies biological activities in large chemical libraries. Proc Natl Acad Sci. 1;103(31):11473-8. 2006. PMID: 16864780
[4] Quinn et al. A homogeneous method for investigation of methyl-dependent protein-protein interactions in epigenetics. Nucleic Acids Res., 38(2):e11. 2010. PMID: […]
[5] Baell,Holloway. New substructure filters for removal of pan assay interference compounds (PAINS) from screening libraries and for their exclusion in bioassays. J Med Chem. 53(7):2719-40. 2010. PMID: 20131845
NIH Molecular Libraries Probe Production Network [MLPCN]
NIH Chemical Genomics Center [NCGC]
Structural Genomics Consortium (SGC)
To each well of a 1,536w plate, 2ul of JMJD2A-Tudor (final 100nM) and 1ul biotinylated histone peptide methylated at Lys4 [b-H3(1-18)K4me3] (final 50nM) were added in 1x PBS buffer, pH 7.4, containing 0.01% Tween-20, using a nanoliter dispenser. Formation of a protein-peptide complex proceeded at room temperature for 30 min. A Kalypsys pin-tool transferred 23nl of library compound solution in DMSO to each well. Following a 30 min incubation of the protein-peptide complex with compounds at room temperature, a mixture of 40 µg/mL each streptavidin-coated donor and nickel chelate acceptor AlphaScreen beads (final 10 µg/mL) was added in a 1ul dispense for a final volume of 4ul, followed by a brief centrifugation (1000 rpm, 1 min). Plates were incubated protected from the light for 20 min at room temperature. Microplates were then read on an EnVision multilabel plate reader using the 1,536 plate HTS AlphaScreen aperture (excitation time 80 ms, measurement time 240 ms).
Potency means the concentration at half of the fitted maximal effect.

SMILES | Potency | activity change, negative = inhibition
CC(=O)N1c2ccc(S(=O)(=O)N(C)CC(=O)N(C)Cc3ccccc3)cc2CC1C (stereo unspecified) | inactive | –
CCOc1cc(-c2nnc(SCC(=O)NC3CCCCC3)nc2-c2ccc(OC)c(OCC)c2)ccc1OC | inactive | –
Cc1cccc(-n2c(N)c(C(=O)N3CCN(C)CC3)sc2=S)c1 | 79.4 µM (active) | –
COc1cc(CNCc2ccc(OC)c3ccccc23)cc(OC)c1OC | 25.1 µM (active) | –
CCN1C(=O)c2ccccc2Sc2ccc(NC(=O)Cc3ccc(OC)cc3)cc21 | inactive | –
Cn1c(=O)n(Cc2c(F)cccc2Cl)c(=O)c2c1nc1n2CCN1c1ccc(F)cc1 | inactive | –
CCCCCCSc1ccc([C@@H]2[C@@H]3C(=O)N(CC)C(=O)[C@@H]3[C@]3(C(=O)OC)CCCCN23)cc1OC | 56.2 µM (active) | –
O=c1/c(=C/c2ccc(CNS(=O)(=O)c3ccccc3)o2)sc2n1CCN=2 | inactive | –
COc1ccc(-c2c(C)c3ccc(O)c(CN4CCCC4)c3oc2=O)cc1OC | inactive | –
Oc1ccc(Cl)cc1C1C=C(c2ccc3c(c2)OCO3)NC(c2ccc(F)c(Br)c2)N1 (stereo unspecified) | inactive | –
CCSc1nnc2c(n1)OC(c1ccc(OCC(=O)O)cc1)Nc1ccccc1-2 (stereo unspecified) | inactive | –
CCOC(=O)c1c(C)oc2nc(C)nc(Nc3ccc(CC)cc3)c12 | inactive | –
Cn1c(SCC(=O)C(C)(C)C)nnc1-c1ccccn1 | inactive | –
COc1cc(C2/C(=C(\O)c3ccc4c(c3)CC(C)O4)C(=O)C(=O)N2c2nnc(C)s2)cc(OC)c1OC (stereo unspecified) | 44.7 µM (active) | –
CN(Cc1cncn1C)c1ncnc2ccc(-c3ccc4c(c3)OCO4)cc12 | inactive | –
CCn1c(Cc2cccs2)nnc1SCC(=O)c1ccc(C)cc1 | inactive | –
Cc1c(NS(=O)(=O)c2ccc(NC3CCCC3)c([N+](=O)[O-])c2)c(=O)n(-c2ccccc2)n1C | inactive | –
Brc1ccccc1C1N=C(c2ccccc2)NO1 (stereo unspecified) | inactive | –
COc1cc2c(cc1OC)C(COc1ccc(F)cc1)N(C(=O)c1ccccc1F)CC2 (stereo unspecified) | inactive | –
Cc1ccccc1-c1nc2cc(NC(=O)c3cccc(OCCC(C)C)c3)ccc2o1 | inactive | –
Cc1cc(NC(=O)CSc2ncc(C(=O)Nc3ccc(Cl)cc3)c(=O)n2C)no1 | inactive | –

SMILES | Potency | activity change, negative = inhibition
COC(=O)C(C)Oc1ccc2c(c1)O/C(=C\c1cccc(Br)c1)C2=O (stereo unspecified) | inactive | –
COc1ccc(CCNC(=O)CCCCn2c(=O)c3ccccc3n(Cc3ccccc3)c2=O)cc1OC | inactive | –
COc1cc(C2/C(=C(\O)c3ccc4c(c3)CC(C)O4)C(=O)C(=O)N2Cc2ccco2)ccc1O (stereo unspecified) | inactive | –
CCN(CCCNC(=O)c1cc(Nc2ccc(OC)cc2)nc2ccccc12)c1cccc(C)c1 | inactive | –
COc1ccc(NC(=O)c2ccc3nc(C(C)C)oc3c2)cc1OC | inactive | –
CCOc1ccccc1N1C(=O)CC(Sc2nccc(C)n2)C1=O (stereo unspecified) | inactive | –
O=C(COc1ccccc1)NCc1ccc2c(c1)CCN2C(=O)c1ccc(F)cc1 | inactive | –
O=C(CN1C(=O)/C(=C/c2ccccc2F)Sc2ccccc21)NCc1cccnc1 | 89.1 µM (active) | –
Cc1ccc(-c2cc(C(F)(F)F)c(C#N)c(SCC(=O)Nc3ccccc3)n2)cc1 | inactive | –
CCn1c(/C=C/c2ccc([N+](=O)[O-])o2)nc2ccccc2c1=O | – | -16.8% [at 57.1 µM]
CCCCn1c(=S)[nH]c2cc(S(=O)(=O)N3CCCCC3)ccc21 | inactive | –
CN1CCN(C2(CNC(=O)COc3ccc(C(C)(C)C)cc3)CCCCC2)CC1 | inactive | –
O=C(Cn1cc(C(F)(F)F)ccc1=O)N/N=C/c1ccc(Cl)cc1Cl | inactive | –
COc1ccc(NS(=O)(=O)c2cc(NC(=O)/C=C/c3cc(OC)c(OC)c(OC)c3)ccc2N2CCCCC2)cc1 | inactive | –
O=C(C1CCN(Cc2ccc(Cl)cc2)CC1)N1CCN(Cc2ccc3c(c2)OCO3)CC1 | 2.51 µM (active) | –
COc1cc(OC)c(N(C)C(=O)c2cc3c(=O)oc4ccccc4c3s2)cc1Cl | inactive | –
COc1ccc(OC)c(NC(=O)CN(C)CCOc2ccc(Br)cc2)c1 | inactive | –
COc1ccc(CNc2nc(-c3ccc(Cl)cc3)nn2S(=O)(=O)c2ccc(C)cc2)cc1 | inactive | –
CCc1cc2c(cc3c(=O)n(CC(=O)N4CCN(c5cc(Cl)ccc5C)CC4)ncn32)s1 | inactive | –
Cc1ccc(C)n1-c1nnc(N2CCC(C(=O)NCc3ccccc3Cl)CC2)s1 | inactive | –
COc1ccc(C2Sc3ccccc3NC3=C2C(=O)c2ccccc23)c(OC)c1OC (stereo unspecified) | 14.1 µM (active) | –

SMILES | Potency | activity change, negative = inhibition
Cc1cc2c(cc1S(=O)(=O)CCC(=O)Nc1ccc(OC(F)(F)F)cc1)OCC(=O)N2 | inactive | –
CCOc1ccc(S(=O)(=O)Nc2ccc3oc4c(c3c2)CC(C)CC4)cc1 (stereo unspecified) | inactive | –
COc1ccc(-n2cnc3cc(C(=O)NC4CCCC4)ccc32)cc1 | inactive | –
COc1ccc(N2CCN(C(=O)CSc3nc4cc(OC)c(OC)cc4cc3C#N)CC2)cc1 | 56.2 µM (active) | –
Cc1cccc(-n2c(C)cc(/C=N/NC(N)=S)c2C)c1 | 56.2 µM (active) | –
CCCCOc1ccc(Cn2c(=O)oc3ccc(C)cc32)cc1OC | inactive | –
CC(C)c1ccc(C(=O)NCCCc2ccccc2)cc1 | inactive | –
Cc1cc(C)cc(NC(=O)Cn2c(=O)c3ccccc3n3nncc23)c1 | inactive | –
COC1C(CO)OC(n2cnc3c(=S)nc(N)[nH]c32)C1O (stereo unspecified) | 17.8 µM (active) | –
COCCNC(=O)CSc1nc(-c2ccccc2)[nH]c1-c1ccc(C)cc1 | inactive | –
CCN(C(=O)COC(=O)Cc1c(F)cccc1Cl)c1c(N)n(Cc2ccccc2)c(=O)[nH]c1=O | inactive | –
COc1ccc(OC)c(CNC(=O)c2c3c(nc4ccccc24)C(=O)N(C2CCCCC2)C3)c1 | inactive | –
Cc1cccc(C)c1-n1c(C)cc(/C=C2\C(=O)NN(c3ccccc3)C2=O)c1C | 22.4 µM (active) | –
N#Cc1c(-c2ccccc2)c(-c2ccccc2)n[nH]c1=O | inactive | –
Cc1ccc(-c2nc(=N)sn2Cc2ccccc2)cc1 | 4.47 µM (active) | –
COc1ccc(/C=C/c2noc(-c3ccccc3O)n2)cc1OC | inactive | –
CCN(C(=O)Cn1cnc2sc(C)c(S(=O)(=O)N3CCN(c4ncccn4)CC3)c2c1=O)c1ccccc1F | inactive | –
CC(C)c1ccc(NC(=S)NC2CC3C=CC2C3)cc1 (stereo unspecified) | inactive | –
COc1ccc(C2Nc3cccc(OC)c3C(=O)N2Cc2ccccc2)cc1COc1ccc(NC(C)=O)cc1 (stereo unspecified) | 56.2 µM (active) | –
